Reference: PubChem BioAssay AID1628 (Sanford-Burnham Center for Chemical Genomics, 2009)
About 930 (0.49%) of roughly 190,000 compounds were called active.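 Rule for the calls: active = z-score of insulin promoter reporter brightness in nuclei below -3 at 5 µM, with at least 500 cells counted; inconclusive = wells with under 500 cells, flagged as toxic or sparse; inactive = the rest.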 The list shows a part of the results. Results with a measured potency or affinity are listed apart.

Assay: insulin promoter down-regulators in MIN6 cells, imaging, high-content screening, mouse beta cells (AID 1628)
Conditions: MIN6 insulin promoter GFP reporter, at 5 µM, stronger effect = lower value
For `COCCNC(=O)/C(=C/c1ccccc1Cl)c1ccccc1`, the z-score was -5.46 (active). In the case of `CCOC(=O)COc1cccc2c(=O)n(CC(=O)NCCc3ccc(OC)c(OC)c3)ccc12`, the z-score is reported as 3.56 (inactive). With `c1cncc(-c2nn[nH]n2)c1` the z-score was -1.32 (inactive). With `NS(=O)(=O)c1cccc2cccnc12` the z-score was 5.52 (inactive). In the case of `CC1CCCc2sc3nc(NCc4ccco4)n4ncnc4c3c21` (stereo not given), the z-score is reported as -3.54 (active). For `Cc1ccc(NC(=O)CCl)c(C)c1`, the z-score was 3.51 (inactive). With `Cc1ccc(-c2cc(C(F)(F)F)n3nc(C(=O)NCCCn4ccnc4)cc3n2)cc1C` the z-score was -5.59 (active). For `COc1ccc(/C(O)=C/c2nc3ccc(C(=O)NCCc4cccc(C)c4)cc3[nH]c2=O)cc1OC`, the z-score was 4.75 (inactive). With `Cc1oc(C)c2c(=O)ccc3c(c12)OC(N)=C(C#N)C3c1ccc(F)cc1` (stereo not given) the z-score was 3.56 (inactive). With `Cc1cc(C)nc(SCC(=O)Nc2ccc(N3CCOCC3)c(Cl)c2)n1` the z-score was -11 (active). For `Cc1cc(S(=O)(=O)NC2CCCCC2)c(C)s1`, the z-score was 3.49 (inactive). In the case of `COc1ccc(S(=O)(=O)NCc2ccncc2)cc1OC`, the z-score is reported as -3.36 (active). For `CCN(CC)c1ccc(/C=C/c2cc(-c3ccccc3)c3ccccc3n2)cc1`, the z-score was 15.3 (inactive). In the case of `Cc1ccc2c(c1)cc(CN(Cc1ccc3c(c1)OCO3)S(=O)(=O)c1ccccc1)c1nnnn12`, the z-score is reported as -3.75 (active). For `CCn1cc(C(=O)O)c(=O)c2cnc(N3CCN(C(=S)Nc4ccc(F)cc4)CC3)nc21`, the z-score was -3.18 (active). In the case of `Cc1c(NC(=O)CN2CCN(c3ccc([N+](=O)[O-])cc3)CC2)c(=O)n(-c2ccccc2)n1C`, the z-score is reported as -3.45 (active). With `O=C(c1cccc([N+](=O)[O-])c1)N1CCCN(C(=O)c2cccc([N+](=O)[O-])c2)CC1` the z-score was -7.17 (active). With `COc1ccc(OC)c(C(c2nnnn2C2CCCC2)N2CCN(c3ccccc3F)CC2)c1` (stereo not given) the z-score was -4.67 (active). For `Cc1ccccc1C(=O)Nc1cccc(NC(=O)Cn2cnc3c(=O)n(C)c(=O)n(C)c32)c1`, the z-score was -5.95 (active). For `C=C(C)Cn1c(CCCNC(=O)CC)nc2ccccc21`, the z-score was 0.76 (inactive). With `CCc1ccc(NC(=O)c2cc(C(C)C)on2)cc1` the z-score was 3.36 (inactive). In the case of `CC(=O)Nc1cccc(C(=O)/C=C/c2ccc(N(C)C)cc2)c1`, the z-score is reported as 12.5 (inactive). With `Fc1ccc(NC(=S)NNc2ncc(C(F)(F)F)cc2Cl)c(F)c1` the z-score was -3.64 (active). In the case of `CCCCC(=O)NC(c1cccs1)c1cc(Cl)c2cccnc2c1O` (stereo not given), the z-score is reported as -5.86 (active). With `COc1cccc(OCCOc2cccc(/C=N/n3cnnc3)c2)c1` the z-score was -5.3 (active). In the case of `O=C(CSc1nnc(-c2cccs2)o1)N1CCOCC1`, the z-score is reported as -4.31 (active). In the case of `CCN(CC)c1ccc2cc(C(=O)Nc3ccccn3)c(=O)oc2c1`, the z-score is reported as 6.12 (inactive). With `CC(Sc1ccccc1)C(=O)NN=C1CCCCCC1` (stereo not given) the z-score was 8.07 (inactive). With `Cc1cc(SCC(=O)N2CCCC2)nc2ccccc12` the z-score was -0.89 (inactive). For `Cc1ccccc1C(=O)N1CCc2ccccc2C1`, the z-score was 3.99 (inactive). For `CCOC(=O)c1sc(=S)n(-c2ccccc2)c1N(C(C)=O)C(C)=O`, the z-score was 1.57 (inactive). For `COc1ccc(C(=O)CSC2=C(C#N)C3(CCCCC3)C(C#N)=C(N)N2)cc1`, the z-score was -3.18 (active). With `Cc1cc2oc(=O)cc(CN3CCN(C/C=C/c4ccccc4)CC3)c2cc1O` the z-score was -3.48 (active). In the case of `CCN(CC)c1ccc(C=C(c2nnnn2-c2ccccc2)c2nnnn2-c2ccccc2)cc1`, the z-score is reported as 4.4 (inactive). With `CCN(CC)c1ccc2cc(-c3nnc(-c4ccncc4)o3)c(=O)oc2c1` the z-score was 4.43 (inactive). In the case of `Cc1cc(NC(=O)c2cccc(S(=O)(=O)N3CCCCCC3)c2)n(-c2ccccn2)n1`, the z-score is reported as -3.67 (active). In the case of `CCN(C(=S)Nc1cccnc1)c1cccc2ccccc12`, the z-score is reported as -3.01 (active). For `COc1cc2cc(C)c3nnc(SCC(=O)Nc4cc(C)on4)n3c2cc1OC`, the z-score was 5.98 (inactive). In the case of `Cc1ccc(CNc2ccc3c(c2)OCO3)c(C)c1`, the z-score is reported as 3.69 (inactive). In the case of `COc1ccc(C(=O)Nn2cnnc2)cc1OC`, the z-score is reported as 4.36 (inactive). With `CN(C)c1nc(N)nc(/C(C#N)=C/C2CC3C=CC2C3)n1` (stereo not given) the z-score was 3.05 (inactive). In the case of `O=C(CSc1nc2ccc(Cl)cc2o1)NCc1ccc2c(c1)OCO2`, the z-score is reported as 3.95 (inactive). With `Cc1cccc2c(C(=O)N3CCN(C(=O)c4ccco4)CC3)cc(-c3cccc(Br)c3)nc12` the z-score was -4.53 (active). In the case of `Cc1cc(N/N=C/c2ccc([N+](=O)[O-])o2)nc2ccccc12`, the z-score is reported as 8.56 (inactive). For `Cn1c(-c2ccc3c(c2)OCO3)cc(=O)c2ccccc21`, the z-score was -0.67 (inactive). In the case of `CCOc1ccc(NC(=O)C2CCC(C)(C(=O)O)C2(C)C)cc1` (stereo not given), the z-score is reported as 3.64 (inactive). In the case of `COc1ccccc1OCc1nnc(SCC(=O)NCc2ccco2)n1-c1ccccc1`, the z-score is reported as 0.71 (inactive). With `Cc1ccc(-c2nc(C#N)c(NCCN3CCCCC3)o2)cc1` the z-score was -3.25 (active). With `c1ccc(-n2ncc3c(N4CCN(c5ccccn5)CC4)nc(N4CCCCCC4)nc32)cc1` the z-score was 4.11 (inactive). With `CCN(CC)CCN(Cc1cc2ccc(C)cc2[nH]c1=O)C(=O)NC1CCCCC1` the z-score was -4.95 (active). For `Cc1ccc(NS(=O)(=O)c2cc(C(=O)O)ccc2Cl)c(C)c1`, the z-score was 1.63 (inactive). In the case of `CCN(CC)c1ccc2cc(S(=O)(=O)c3ccc(Cl)cc3)c(=O)oc2c1`, the z-score is reported as 6.96 (inactive). For `Cc1ccc(SCCC(=O)N/N=C/c2ccncc2)cc1`, the z-score was 1.59 (inactive). With `CC(NC(=O)/C(C#N)=C1\N=C(NC(=O)c2cccs2)c2ccccc21)c1ccccc1` (stereo not given) the z-score was 3.96 (inactive). With `CCCN1C=CC(=C/C=C(\C#N)C(=O)OCC)C=C1` the z-score was 3.98 (inactive). For `CC(=O)Nc1sc(/C(C#N)=C/c2ccc(Cl)c(Cl)c2)nc1-c1ccc(C)cc1`, the z-score was 17.4 (inactive). In the case of `CCCCSc1nnc(CCCCCNC(=O)OC(C)(C)C)o1`, the z-score is reported as -4.83 (active). For `CCn1c(SCC(=O)N2CCCC2)nnc1-c1ccc(N)cc1`, the z-score was 1.98 (inactive). In the case of `CC(=O)OCC(=O)c1c[nH]c2ccccc12`, the z-score is reported as 0.26 (inactive). With `O=c1[nH]c(/C(Cl)=C/c2cccc(F)c2)nc2cc(C(F)(F)F)ccc12` the z-score was -4.9 (active).
